# High-throughput results from PubChem.
# TDP1 inh: qHTS Assay for Inhibitors of Tyrosyl-DNA Phosphodiesterase (TDP1). Tyrosyl-DNA phosphodiesterase 1 (Homo sapiens), Q9NUW8. recombinant TDP1, AlphaScreen DNA substrate cleavage. Potency, µM (series often up to 130 µM), for inactives: at the top dose activity change, negative = inhibition, actives largely listed as inhibitors. actives 0.28% (n = 350,000). AID 485290, 2010; also: potency is read from the fitted curve at half-maximal effect; % is scaled to controls: 0 for no effect and ±100 for the full control effect; nearly all actives have a fitted effect of over 40% in size
# Target sequence (Q9NUW8 whole entry, looked up): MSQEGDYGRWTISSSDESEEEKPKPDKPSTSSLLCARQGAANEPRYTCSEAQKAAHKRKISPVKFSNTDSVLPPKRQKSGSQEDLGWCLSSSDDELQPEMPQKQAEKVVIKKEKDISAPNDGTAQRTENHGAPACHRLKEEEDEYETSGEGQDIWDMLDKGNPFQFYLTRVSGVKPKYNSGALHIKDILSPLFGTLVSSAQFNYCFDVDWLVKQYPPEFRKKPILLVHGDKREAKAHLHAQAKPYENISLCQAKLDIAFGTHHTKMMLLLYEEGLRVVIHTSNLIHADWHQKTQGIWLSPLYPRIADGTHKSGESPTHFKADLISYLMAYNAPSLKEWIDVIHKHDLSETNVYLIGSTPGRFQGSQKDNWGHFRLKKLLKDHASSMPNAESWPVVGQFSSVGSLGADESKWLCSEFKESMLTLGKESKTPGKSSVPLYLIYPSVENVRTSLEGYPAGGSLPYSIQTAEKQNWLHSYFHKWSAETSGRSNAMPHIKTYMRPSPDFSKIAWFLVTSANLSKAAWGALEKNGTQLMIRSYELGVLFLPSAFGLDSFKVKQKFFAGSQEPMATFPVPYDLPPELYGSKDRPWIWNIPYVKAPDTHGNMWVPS
#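 Recombinant E. coli-expressed Tdp1 (1 nM) preincubated with compound 15 min at RT, then 5'-biotin/3'-phosphotyrosine-FITC DNA substrate (15 nM) added for 5 min. AlphaScreen beads (10 ug/ml) added, 10 min RT; tyrosine-FITC cleavage read as signal loss.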
# IL1B secr inh: qHTS for Inhibitors of Inflammasome Signaling: IL-1-beta AlphaLISA Primary Screen; THP-1 LPS/ATP IL-1B secretion, AlphaLISA, 16 h; hits give low values; activity change, % at 57.5 µM; actives 4.7% (n = 360,000); AID 743279, 2014; in the data active = activity change below about -50%; inconclusive = mostly about -30% to -49%; also: % is scaled to controls: 0 for no effect and ±100 for the full control effect
#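 Secreted IL-1B measured by AlphaLISA bead assay after 16 h compound exposure of THP-1 cells; compounds (final up to 57.5 uM) added 1 h before LPS (250 ng/mL) and ATP (1.25 mM) stimulation; lower signal means less secretion.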
# TDP1 cell CPT: qHTS for Inhibitors of human tyrosyl-DNA phosphodiesterase 1 (TDP1): qHTS in cells in presence of CPT; chicken DT40 Tdp1-/-;hTDP1 cells + 20 nM CPT, ATP luminescence, 48 h; Potency, µM (doses to about 46.2 µM), for the others: top-dose activity change, negative = growth inhibition, actives largely listed as inhibitors; actives 12% (n = 420,000); AID 686979, 2013; also: potency is read from the fitted curve at half-maximal effect; % is scaled to controls: 0 for no effect and ±100 for the full control effect; nearly all actives have a fitted effect of over 55% in size
#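 Chicken DT40 Tdp1-/- cells complemented with human TDP1, 400 cells/well, exposed to compounds plus 20 nM camptothecin for at least 48 h at 37 C; viability read as ATP content by CellTiter-Glo luminescence.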
# DT40 TDP1 no CPT: qHTS for Inhibitors of human tyrosyl-DNA phosphodiesterase 1 (TDP1): qHTS in cells in absence of CPT. Potency, µM (series often up to 46.2 µM), for the others: top-dose activity change, negative = growth inhibition, most hits filed as inhibitors. AID 686978, 2013. actives 15% (n = 420,000). DT40 Tdp1-/- hTDP1 cells, no CPT, ATP luminescence, 48 h; also: potency is read from the fitted curve at half-maximal effect; % is scaled to controls: 0 for no effect and ±100 for the full control effect; nearly all actives have a fitted effect of over 55% in size
#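 Luminescent ATP content (CellTiter-Glo) served as the growth readout. Knockout chicken DT40 cells expressing human TDP1 were exposed to compounds without camptothecin for a minimum 48 hr at 37 °C.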
# HepG2 viability: qHTS for Inhibitors of TGF-b: Cytotox Counterscreen | HepG2 CAGA-GFP viability, ATP luminescence, 18 h | Potency, µM (doses to about 46.1 µM), without a hit: at the top dose activity change, negative = cytotoxicity, hits mostly cytotoxic | actives 0.76% (n = 410,000); also: potency is read from the fitted curve at half-maximal effect
#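 HepG2 CAGA-GFP cells (1000/well, DMEM with 1% FBS) received compound, then TGF-beta at 500 pg/mL final, and were incubated 18 hours at 37 degrees C. Viability was read by CellTiter-Glo luminescence. Media-only wells were set as complete cell-killing and DMSO as no toxicity.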
# TGFb inhibitor: qHTS for Inhibitors of TGF-b; AID 588855, 2011; Potency, µM (series often up to 46.1 µM), without a hit: at the highest dose activity, negative = inhibition, most hits filed as inhibitors; actives 1.2% (n = 410,000); HepG2 CAGA-GFP TGF-b/SMAD3 reporter, GFP fluorescence, 18 h; TGF-beta stimulated, 500 pg/mL final; also: potency is read from the fitted curve at half-maximal effect; % is scaled to controls: 0 for no effect and ±100 for the full control effect; nearly all actives have a fitted effect of over 65% in size
#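 HEPG2 CAGA-GFP, 1000 cells/well; 2 h settle, 37 C; cpd via pin tool; TGF-b 500 pg/mL final; 18 h, 37 C; GFP imaging ex488/em500-530; %Activity normalised to -TGF-b and +DMSO controls; CRC fit, curve class.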
# Numbers without * were called inactive; ? = inconclusive; · = no result shown; [ ] = remark or other dose. Compounds with a hit are over-represented: about 18% of the library has one in this group of screens. Unless noted, calls follow the shape of the dose curve; as a rule, active = well fitted curve in the direction sought with a large enough effect; inconclusive = small, poorly fitted or top-dose-only effect, or another doubt; inactive = no such curve, though single readings can be large; an effect the other way counts as inactive or inconclusive.
SMILES,TDP1 inh,IL1B secr inh,TDP1 cell CPT,DT40 TDP1 no CPT,HepG2 viability,TGFb inhibitor
Cc1ccc(S(=O)(=O)N2C[C@H]3[C@H]4C(=O)N(C)C(=O)[C@H]4CC(=O)[C@H]3[C@@H]2c2ccccc2F)cc1,·,28,1%,-3%,9%,17%
Cc1cc(C)c2sc(NC(=O)C3=COCCO3)nc2c1,7%,-58*,-11%,-15%,-11%,13%
COc1ccc(NS(=O)(=O)c2cccc(C(=O)NNC(=O)c3cc(C)oc3C)c2)cc1,6%,-9,-23%,?,1%,-13%
CC1CCC(NC(=O)C(NS(=O)(=O)c2ccc(Br)cc2)C(C)C)CC1 (centres undefined),·,-10,-22%,?,-29%,-13%
Cc1c(C)n(CCN(C)C)c2ncnc(NCc3ccccc3)c12,·,-18,1%,0%,-1%,10%
O=C/C=C/c1c(-c2ccccc2)cc2oc3ccccc3cc1-2,·,-99*,?,18µM*,16µM*,11µM*
N#CC(=NCc1cccnc1)C1=C(O)c2ccccc2C1=O,11%,44,-12%,-15%,-4%,14%
COc1cc(CC(=O)N2c3ccccc3N=C(c3ccccc3)C2C(=O)NCc2ccccc2)cc(OC)c1 (centres undefined),·,-14,?,?,·,·
COC(=O)c1c(NC(=O)c2ccccc2)sc(C(=O)c2ccccc2)c1C,8%,20,16µM*,15µM*,-8%,10%
CCc1ccccc1NC(=O)Nc1ccc2snnc2c1,-8%,·,18µM*,21µM*,-38%,?
O=C(CN1CC(=O)Oc2ccccc21)OCC(=O)c1ccc(F)cc1,?,47,?,?,-5%,?
CC(C)(CN1CCN(C(c2ccccc2)c2ccccc2)CC1)NS(=O)(=O)c1ccccc1,2%,13,23µM*,16µM*,-8%,?
CCNc1ncc2nc(-c3cccs3)c(=O)n(Cc3cccs3)c2n1,·,·,8%,-11%,·,·
CCN(CC)CCOc1ccc(-c2nc3cc(Cl)ccc3s2)cc1,3%,·,4.7µM*,4.7µM*,·,·
Cc1cc(NC(=O)C(C)C)cc(-c2nc3ncccc3o2)c1O,2%,·,?,13µM*,3%,?
CCN(CC)C(=O)CSc1nc(-c2ccc(C)cc2)nc2c1Cc1c(CO)cnc(C)c1O2,3%,·,9.2µM*,8.2µM*,-34%,-8%
CCOc1cc(/C=C2\C(=N)N3N=C(S(C)(=O)=O)SC3=NC2=O)ccc1OCCOc1cccc(OC)c1,·,-9,-3%,13µM*,-9%,-16%
COc1cccc(-n2cc(CNCc3c(C(=O)N(C)C)nc4ccc(Cl)cn34)cn2)c1,-4%,-3,?,15µM*,-5%,-19%
CCOc1ccc(S(=O)(=O)c2cn(Cc3cc(C)ccc3C)c3ccc(OCC)cc3c2=O)cc1,6%,·,?,?,-3%,1%
COc1cccc(NC(=S)NC2CC3CCCC(C2)N3CC(C)C)c1 (centres undefined),-5%,-16,?,16µM*,-44%,0%
O=C(COC(=O)CCS(=O)(=O)c1ccccc1)NC(=O)c1ccc(OC(F)F)cc1,-5%,0,15%,2%,-14%,31%
CCc1c(C)nc2nncn2c1Nc1ccc(Cl)cc1,5%,·,?,9.2µM*,4%,·
CCOc1ccc(/C=N/OCC(=O)NCc2ccco2)cc1,3%,4,?,23µM*,14%,0%
O=C(O)c1ccc(Nc2nc3ccccc3n3cnnc23)cc1,-13%,·,?,7.3µM*,-2%,-2%
Cn1cc(C(=O)N/N=C/C(Br)=C\c2ccccc2)ccc1=O,2%,-98*,2.3µM*,2.9µM*,-14%,2%
SMILES,TDP1 inh,IL1B secr inh,TDP1 cell CPT,DT40 TDP1 no CPT,HepG2 viability,TGFb inhibitor
CC(C)(C)OC(=O)C[C@@H]1C/C=C\C[C@H](CC(=O)N(CCO)Cc2ccccc2)C(=O)N[C@@H](Cc2c[nH]c3ccccc23)COC1=O,2%,0,?,?,-12%,?
c1csc(-c2nc3ccccn3c2Nc2ccc3c(c2)OCCO3)c1,12%,·,?,?,-1%,-1%
CC(C)ON(C(C(=O)NO)C(C)C)S(=O)(=O)c1ccc(-c2ccccc2)cc1 (centres undefined),11%,·,·,·,·,·
Cc1ccc(CNC(=O)CSc2nc(N3CCCCC3)nc(N3CCCCC3)n2)cc1,0%,0,21µM*,23µM*,1%,20%
O=C(COc1ccc2c(-c3ccccc3)cc(=O)oc2c1)NC1CCS(=O)(=O)C1 (centres undefined),0%,-3,?,?,-4%,2%
CCOc1ccc(/C=N/NC(=O)c2ccccc2C)cc1CN1CC2CC(C1)c1cccc(=O)n1C2 (centres undefined),4%,28,?,23µM*,1%,0%
O=C(O)COc1ccccc1/C=N/NC(=O)CSc1nnc(SCc2cccc3ccccc23)s1,-3%,5,-7%,?,-39%,18%
N#C/C(=C\c1ccc(F)cc1F)S(=O)(=O)c1ccccn1,3%,10,14%,-2%,3%,17%
COc1ccc(N2CCN(c3oc(COc4ccc(Cl)cc4Cl)nc3C#N)CC2)cc1,7%,-8,?,9.2µM*,-10%,11%
CCOC(=O)[C@]12CCC=C1N(Cc1ccco1)C(=O)[C@H](CC(=O)N1CCCC1)C2,·,62,-16%,-23%,·,·
Fc1cccc(Cl)c1CNc1ccc(N2CCCC2)cc1,9%,-19,2.3µM*,9.2µM*,1%,?
COC(=O)C(C(C)C)N(Cc1cc(OC)cc(OC)c1)S(=O)(=O)CCl (centres undefined),1%[56.1 µM],16,16µM*,21µM*,2%,-6%
CCOC(=O)[C@]12CCC=C1N(Cc1ccc(Cl)cc1Cl)C(=O)[C@H](CC(=O)NCCC(C)C)C2,·,0,?,21µM*,·,·
Cc1cc(C=O)c(C)n1-c1ccc(N2CCOCC2)cc1,2%[56.1 µM],?,?,?,0%,0%
Cc1ccc(/C=N/NC(=O)CSc2nnc(-c3ccccc3)n2-c2ccc(Cl)cc2)o1,6%,-28,?,?,-14%,?
